From PubChem BioAssay (EPA / NIEHS)
Values joined by “and” are separate entries in the source; they are usually repeats but may differ in a detail not shown here. Identical values can stand only once. Where a structure was tested more than once in an assay, its records may differ in their call. Active and inactive are the calls of the source. The calls were made as follows: active = hit-call score of the fitted dose curve at least 0.9, where 1 is the maximum; inactive = score below 0.9.

read-out: CD38, CD38 (gene 952); test: BSK_SAg_CD38: BioMAP Diversity Plus: SAg Assay for CD38 Biomarker Activity (AID 2283087); conditions: primary human HUVEC with PBMC; actives raise or lower the signal
Method: BSK_SAg is a cell-based, multiplexed-readout assay that uses umbilical vein endothelium and peripheral blood mononuclear cells, a human vascular primary cell co-culture, with measurements taken at 24 hours after chemical dosing in a 96-well plate.BSK_SAg_CD38 is one of 10 assay component(s) measured or calculated from the BSK_SAg assay. It is designed to make measurements of enzyme-linked immunosorbent assay, a form of binding reporter, as detected with fluorescence intensity signals by Enzyme-linked immunosorbent assay technology.Data from the assay component BSK_SAg_CD38 was analyzed into 1 assay endpoint. This assay endpoint, BSK_SAg_CD38, was analyzed with bidirectional fitting relative to DMSO as the negative control and baseline of activity. Using a type of binding reporter, gain or loss-of-signal activity can be used to understand changes in the signaling as they relate to the gene CD38. Furthermore, this assay endpoint can be referred to as a primary readout, because this assay has produced multiple assay endpoints where this one serves a signaling function. To generalize the intended target to other relatable targets, this assay endpoint is annotated to the cytokine intended target family, where the subfamily is other cytokine.
The levels of cell surface (or secreted, indicated by the prefix "s") biomarker endpoints were measured by ELISA. Overt cytotoxicity to cells in confluent adherent cultures (all systems other than the BT system) was assessed by measuring total protein levels using sulforhodamine B (SRB) staining in parallel cultures at the time of biomarker measurements, indicated as SRB endpoints. For proliferation assays for adherent cell types, individual cell types are cultured at sub-confluence and relative cell numbers quantified by SRB staining at time points optimized for each system (48 h: 3C and CASM3C systems; 72 h: BT and HDF3CGF systems; 96 h: SAg system). SRB was performed by staining cells with 0.1% SRB after fixation with 10% TCA and reading wells at 560 nm.Viability and proliferation of PBMC (T cells) was quantified by Alamar Blue reduction for the SAg and BT systems. For PBMC viability (referred to as PBMC Cytotoxicity within the assay endpoint names), cells were plated (75,000/well in a 96-well plate) and then chemical samples added for 1 h before addition of activators, SEB and TSST-1 (20 ng/mL final concentration each). Cells were incubated for 90 h. Then, Alamar Blue (20 uL/well) (Invitrogen, Cat DAL1100) was added for 6 h, and the plates were read with a fluorescence microplate reader at 546/580 nm (excitation/emission). For PBMC proliferation, cells were plated and activated as above but incubated for only 16 h prior to addition of Alamar Blue. Plates were read after 6 h.

Row | SMILES | outcome | AC50
1 | FC(F)C(F)(F)COCC1CO1 (stereo not given) | inactive | –
2 | O=S(=O)(O)c1ccc(N=Nc2c(O)ccc3cc(S(=O)(=O)O)ccc23)cc1 | inactive | –
3 | O=C(Cl)C(F)(F)C(F)(F)C(F)(F)C(=O)Cl | inactive | –
4 | OC[C@H]1O[C@@](CO)(O[C@H]2O[C@H](CO)[C@@H](O)[C@H](O)[C@H]2O)[C@@H](O)[C@@H]1O | inactive | –
5 | CCCc1ccccc1 | inactive | –
6 | Cc1cccc(O)c1C | inactive | –
7 | Cn1c(=O)c2[nH]cnc2n(C)c1=O | inactive | –
8 | OC(O)(C(F)C(O)(O)C(F)(F)F)C(F)(F)F | – | 16.6 µM (active) and 18.1 µM (active)
9 | NNC(=O)c1ccncc1 | inactive | –
10 | OCc1c[nH]c2ccccc12 | inactive | –
11 | CCCCCCOC(=O)CC(CC(=O)OCCCCCC)(OC(=O)CCC)C(=O)OCCCCCC | inactive | –
12 | Cn1cc[nH]c1=S | inactive | –
13 | C[C@@H](Oc1ccc(CNC(=O)c2cccnc2Oc2ccc3c(c2)OCO3)c(F)c1)C(=O)O | inactive | –
14 | O=S(=O)(O)CCC(F)(F)C(F)(F)C(F)(F)C(F)(F)C(F)(F)C(F)(F)F | inactive | –
15 | NCC(F)(F)C(F)(F)C(F)(F)C(F)(F)F | inactive | –
16 | CCCC(CCC)C(=O)O | inactive | –
17 | CNC(C)=O | inactive | –
18 | O=C(O)c1ccc2c(c1)nc(C(=O)NC1CCN(C3CC3)CC1)n2Cc1cc(-c2ccc(Cl)s2)on1 | inactive | –
19 | C[C@]12C=CC(=O)C=C1CC[C@H]1[C@@H]3C[C@@H](O)[C@](O)(C(=O)CO)[C@@]3(C)C[C@H](O)[C@@]12F | inactive | –
20 | CCc1cccc(CC)c1N | inactive | –

Row | SMILES | outcome | AC50
21 | CCCCCCCCCC | inactive | –
22 | NC(=O)NN=Cc1ccc([N+](=O)[O-])o1 | inactive | –
23 | OC[C@H]1O[C@@H]2O[C@H]3[C@H](O)[C@@H](O)[C@@H](O[C@H]4[C@H](O)[C@@H](O)[C@@H](O[C@H]5[C@H](O)[C@@H](O)[C@@H](O[C@H]6[C@H](O)[C@@H](O)[C@@H](O[C@H]7[C@H](O)[C@@H](O)[C@@H](O[C@H]1[C@H](O)[C@H]2O)O[C@@H]7CO)O[C@@H]6CO)O[C@@H]5CO)O[C@@H]4CO)O[C@@H]3CO | inactive | –
24 | CCCOc1ccc(S(=O)(=O)N2CCN(CC)CC2)cc1-c1nc2c(CC)n(Cc3ccccn3)nc2c(=O)[nH]1 | inactive | –
25 | FC(F)(F)C(F)(F)C(F)(F)C(F)(F)C(F)(F)C(F)(F)I | inactive | –
26 | CCCCOC(=O)c1ccccc1 | inactive | –
27 | CC(=O)c1ccccc1 | inactive | –
28 | Nc1ccn([C@@H]2O[C@H](CO)[C@@H](O)[C@@H]2O)c(=O)n1 | inactive | –
29 | OCc1ccccc1 | inactive | –
30 | COS(C)(=O)=O | inactive | –
31 | NC(=O)N(O)[C@@H]1COc2cc(OCc3ccccc3)ccc21 | inactive | –
32 | CCc1ccc(O)c(C(C)(C)C)c1 | – | 26.7 µM (active)
33 | OCCC(F)(F)C(F)(F)C(F)(F)C(F)(F)F | inactive | 0.234 µM (active)
34 | CCCCCCCC1CCC(=O)O1 (stereo not given) | inactive | –
35 | CCCCC(CC)C(=O)OCCOCCOCCOC(=O)C(CC)CCCC (stereo not given) | inactive | –
36 | CC(C)CCCCCCOC(=O)C1CCCCC1C(=O)OCCCCCCC(C)C (stereo not given) | inactive | –
37 | CCCCCCCC/C=C\CCCCCCCC(=O)OC[C@@H](O)[C@H]1OC[C@H](O)[C@H]1O | inactive | –
38 | Cc1nccn1-c1ccc(Sc2cccc(C3(C(N)=O)CCOCC3)c2)cc1 | – | 5.57 µM (active)
39 | O=C(O)[C@H](O)[C@@H](O)C(=O)O | inactive | –
